Unmarked numbers belong to inactive results. Results filed as inconclusive are left out. Activity calls are given as the source filed them. Unless noted, calls follow the shape of the dose curve; as a rule, active = well fitted curve in the direction sought with a large enough effect; inconclusive = small, poorly fitted or top-dose-only effect, or another doubt; inactive = no such curve, though single readings can be large; an effect the other way counts as inactive or inconclusive.

Test [1] addresses Glucocorticoid receptor (Homo sapiens) (UniProt P04150). The experiment in a line: GR-GFP Redistribution (AID 450;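 active = compounds whose dose series gives a full or clear partial fitted curve of increased nuclear translocation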; also: potency is read from the fitted curve at half-maximal effect). As to conditions: U2OS GR-GFP nuclear translocation, laser cytometry, 2 h.
Test [2] has the same target. The experiment in a line: GR-EFC Redistribution (AID 451; calls by dose curve; also: potency is read from the fitted curve at half-maximal effect). The following applies: CHO-K1 GR-EFC translocation, beta-gal luminescence, 2 h. In short, it runs like this:
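CHO-K1 cells stably expressing nuclear-localized β-gal enzyme acceptor and GR fused C-terminally to the enzyme donor fragment; ligand-driven nuclear translocation restores β-gal by complementation. Compounds titrated up to 46 uM final, 2 h at 37 °C; luminescence read.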

Test [3] deals with Mitogen-activated protein kinase 10 (Mus musculus) (UniProt Q61831). The test is described as follows: JNK3 AlphaScreen Assay (AID 530; active = well fitted curve in either direction with a large enough effect, not every such curve was filed as active;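 also: kinase came from lysate of stimulated human HepG2 cells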; also: potency is read from the fitted curve at half-maximal effect). The following applies: JNK3 lysate, c-Jun phosphorylation; series mostly up to 57.1 µM. In short, it runs like this:
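Biotinylated GST-cJun(1-79) served as substrate for JNK3 in HepG2 lysates stimulated with IL-1beta and TNF-alpha. ATP was 10 uM final, pH 7.6. Ser73 phosphorylation was quantified by AlphaScreen (680 nm excitation).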

Test [4] has as its target 3',5'-cyclic-AMP phosphodiesterase 4B (Homo sapiens) (UniProt Q07343). The test is described as follows: qHTS Assay for Inhibitors of PDE-IV (AID 607; active = well fitted activation curve with a large enough effect in the main read-out, with a control signal flat, not every such curve was filed as active). The following applies: HEK293 ACTOne CNG channel cells, membrane potential fluorescence; series mostly up to 22.9 µM. In short, it runs like this:
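Cell-based read-out of cAMP via a modified cyclic nucleotide-gated channel and membrane potential dye (535/590 nm) in HEK293 cells expressing PDE4 endogenously. Compounds tested up to 22.9 uM final; 100 uM RO 20-1724 reference.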
In general terms: qHTS replaces the single test concentration by a dilution series.

In test [5] the target is Guanine nucleotide-binding protein G(i) subunit alpha-1 (Homo sapiens) (UniProt P63096). The experiment in a line: qHTS Assay for Inhibitors of RGS12 GoLoco Motif Activity (Green Fluorophore) (AID 879).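 Also: negative values mean loss of peptide binding seen as reduced polarization.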 The following applies: Galphai1/FITC-RGS12 GoLoco peptide, fluorescence polarization; series mostly up to 57.1 µM. In short, it runs like this:
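A drop in FITC polarization marked displacement of the FITC-tagged RGS12 GoLoco peptide (10 nM) from Gαi1 (50 nM). Compounds were incubated 10 min at room temperature in Tris pH 7.5 buffer containing 150 mM NaCl, 0.1 mM GDP and 0.05% NP40; unlabeled peptide titration served as control.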

Test [6] addresses Pyruvate kinase (Leishmania mexicana) (UniProt Q27686). The experiment in a line: qHTS Validation Assay for Inhibitors of Leishmania Mexicana Pyruvate Kinase (AID 945). The following applies: purified L. mexicana pyruvate kinase, enzyme activity, E451W mutant enzyme; series mostly up to 57.5 µM. In short, it runs like this: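 Mutant LmPYK (E451W), 0.2 nM, plus 0.5 mM PEP and 0.1 mM ADP in 50 mM imidazole pH 7.2 containing 0.01% Tween 20 and 0.05% BSA. Incubated 1 h at room temperature; luminescence via PKLight, normalized to DMSO.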

The target of test [7] is DNA dC->dU-editing enzyme APOBEC-3G (Homo sapiens) (UniProt Q9HC16). The experiment in a line: qHTS for inhibitors of Vif-A3G interactions: Validation (AID 588379). Also: potency is read from the fitted curve at half-maximal effect. As to conditions: Vif-A3G protein interaction assay; series mostly up to 46.1 µM. In short, it runs like this:
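Yellow fluorescence (Ex 488, Em 500-530) of Vif-coexpressing HeLa A3G-eYFP cells, scanned by Acumen cytometer, reports blocked A3G degradation. Cells plated at 700/well overnight at 37 deg C before compound addition, then a further overnight compound incubation at 37 deg C.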

For test [8], the system named is Zika virus NS2B-NS3 protease. The test is described as follows: Primary screen GU AMC qHTS for Zika virus inhibitors (AID 1347154). Also: nearly all actives have a fitted effect of over 70% in size. As to conditions: Zika NS2B-NS3 unlinked protease, AMC fluorogenic substrate; series mostly up to 54.1 µM. In short, it runs like this: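 Unlinked Zika NS2B hydrophilic domain/NS3 protease domain noncovalent complex (25 nM final) in 10 mM Tris-HCl pH 8.0, 0.01% Tween 20, with AMC peptide substrate. Fluorescence (ex 340, em 450 nm) change over 15 min, room temperature; percent inhibition fitted to 4-parameter Hill equation.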

A short description of test [9]: Primary qHTS for small molecule stabilizers of the endoplasmic reticulum resident proteome: Secreted ER Calcium Modulated Protein (SERCaMP) assay (AID 1508630). The following applies: SH-SY5Y GLuc-SERCaMP (Gaussia luciferase released on ER calcium loss) secretion, thapsigargin, luminescence; series mostly up to 38.4 µM. In short, it runs like this: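 The SH-SY5Y reporter protocol was run at 3 concentrations up to 38.3 uM (primary) or 11 concentrations (follow-up): 16 h compound, 100 nM thapsigargin for 4 h, then extracellular luciferase luminescence.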

Test [10] concerns the target Cytochrome P450 2C19 (Homo sapiens) (UniProt P33261). The experiment in a line: qHTS Assay for Inhibitors and Substrates of Cytochrome P450 2C19 (AID 899). Also: nearly all actives have a fitted effect of over 60% in size. Also: potency is read from the fitted curve at half-maximal effect. As to conditions: recombinant CYP2C19, luciferin-H EGE luminescence; series mostly up to 57.1 µM. In short, it runs like this: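 NADPH-dependent conversion of Luciferin-H EGE (10uM, at KM) by 5nM enzyme in 50mM KPO4, 60 min at 37C following 10 min compound preincubation. Stopped with luciferin detection buffer; luminescence read after 20 min.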

Test [11] concerns the target Ubiquitin carboxyl-terminal hydrolase 1 (Homo sapiens) (UniProt O94782). The test is described as follows: Inhibitors of USP1/UAF1: Pilot qHTS (AID 504865). Also: nearly all actives have a fitted effect of over 35% in size. Also: potency is read from the fitted curve at half-maximal effect. The following applies: purified USP1/UAF1, Ub-rhodamine cleavage fluorescence; series mostly up to 114 µM. In short, it runs like this: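 Deubiquitinase activity followed as kinetic rhodamine fluorescence release from 150 nM Ub-Rho. 1 nM USP1/UAF1 with compound, after 15 min room-temperature preincubation, in HEPES pH 7.8 buffer containing TCEP, EDTA, BSA and Tween-20.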

Test [12] has as its target Cytochrome P450 3A4 (Homo sapiens) (UniProt P08684). The test is described as follows: qHTS Assay for Inhibitors and Substrates of Cytochrome P450 3A4 (AID 884). Also: potency is read from the fitted curve at half-maximal effect; nearly all actives have a fitted effect of over 50% in size. As to conditions: recombinant CYP3A4, Luciferin-PPXE luminescence; series mostly up to 57.1 µM. In short, it runs like this: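 Luminescent readout of luciferin produced by CYP3A4 (20 nM) dealkylation of Luciferin-PPXE, 25 uM (its KM). NADPH-driven reaction ran 60 min at RT after 10 min compound preincubation; data scaled to 57 uM ketoconazole as 100% inhibition.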

For test [13] the target is unchanged. The experiment in a line: qHTS Assay for Activators of Cytochrome P450 3A4 (AID 885). Also: nearly all actives have a fitted effect of over 65% in size. The following applies: recombinant CYP3A4, Luciferin-PPXE luminescence, 60 min; series mostly up to 57.1 µM. In short, it runs like this: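 Luminescent readout of luciferin formed from 25 uM Luciferin-PPXE (KM level) by 20 nM CYP3A4 in 200 mM KPO4, with 60 min NADPH-driven reaction at room temperature after 10 min compound exposure. Ketoconazole (57 uM) defined 100% inhibition.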

Glucocorticoid receptor (Homo sapiens), sequence (P04150 whole entry, looked up): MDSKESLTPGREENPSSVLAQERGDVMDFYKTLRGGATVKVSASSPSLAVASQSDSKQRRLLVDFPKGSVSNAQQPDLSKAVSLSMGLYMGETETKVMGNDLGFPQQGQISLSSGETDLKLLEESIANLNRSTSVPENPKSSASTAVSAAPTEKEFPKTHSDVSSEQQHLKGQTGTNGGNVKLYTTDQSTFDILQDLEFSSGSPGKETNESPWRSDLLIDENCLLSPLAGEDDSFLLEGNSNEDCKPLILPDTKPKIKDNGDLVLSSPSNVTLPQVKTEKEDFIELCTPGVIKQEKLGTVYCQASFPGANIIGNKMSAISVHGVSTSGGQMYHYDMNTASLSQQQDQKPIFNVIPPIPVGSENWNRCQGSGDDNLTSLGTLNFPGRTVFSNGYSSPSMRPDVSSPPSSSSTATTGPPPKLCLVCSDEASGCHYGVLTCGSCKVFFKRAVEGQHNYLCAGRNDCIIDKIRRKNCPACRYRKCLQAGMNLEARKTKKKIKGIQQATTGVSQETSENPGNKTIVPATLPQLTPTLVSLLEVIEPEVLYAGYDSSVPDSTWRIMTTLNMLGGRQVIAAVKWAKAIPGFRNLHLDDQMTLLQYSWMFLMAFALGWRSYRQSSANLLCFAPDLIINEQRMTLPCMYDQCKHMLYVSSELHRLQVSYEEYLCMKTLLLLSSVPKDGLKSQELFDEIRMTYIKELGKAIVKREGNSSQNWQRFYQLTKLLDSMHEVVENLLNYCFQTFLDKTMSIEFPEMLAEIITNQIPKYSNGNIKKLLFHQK
Cytochrome P450 3A4 (Homo sapiens), sequence (P08684 whole entry, looked up): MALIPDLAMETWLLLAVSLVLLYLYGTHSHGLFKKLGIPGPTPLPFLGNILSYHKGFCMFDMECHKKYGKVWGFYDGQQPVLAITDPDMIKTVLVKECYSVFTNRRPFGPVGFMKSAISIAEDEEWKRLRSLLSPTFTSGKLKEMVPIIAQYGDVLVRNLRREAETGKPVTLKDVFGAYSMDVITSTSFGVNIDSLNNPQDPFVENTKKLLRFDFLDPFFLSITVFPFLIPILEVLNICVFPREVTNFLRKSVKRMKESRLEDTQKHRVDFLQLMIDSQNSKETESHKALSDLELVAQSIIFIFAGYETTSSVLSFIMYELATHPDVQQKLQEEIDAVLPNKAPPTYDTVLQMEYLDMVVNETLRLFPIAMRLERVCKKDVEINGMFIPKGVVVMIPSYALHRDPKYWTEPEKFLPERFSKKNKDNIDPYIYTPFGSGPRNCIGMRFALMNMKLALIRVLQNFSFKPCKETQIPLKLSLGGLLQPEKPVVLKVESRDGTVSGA
3',5'-cyclic-AMP phosphodiesterase 4B (Homo sapiens), sequence (Q07343 whole entry, looked up): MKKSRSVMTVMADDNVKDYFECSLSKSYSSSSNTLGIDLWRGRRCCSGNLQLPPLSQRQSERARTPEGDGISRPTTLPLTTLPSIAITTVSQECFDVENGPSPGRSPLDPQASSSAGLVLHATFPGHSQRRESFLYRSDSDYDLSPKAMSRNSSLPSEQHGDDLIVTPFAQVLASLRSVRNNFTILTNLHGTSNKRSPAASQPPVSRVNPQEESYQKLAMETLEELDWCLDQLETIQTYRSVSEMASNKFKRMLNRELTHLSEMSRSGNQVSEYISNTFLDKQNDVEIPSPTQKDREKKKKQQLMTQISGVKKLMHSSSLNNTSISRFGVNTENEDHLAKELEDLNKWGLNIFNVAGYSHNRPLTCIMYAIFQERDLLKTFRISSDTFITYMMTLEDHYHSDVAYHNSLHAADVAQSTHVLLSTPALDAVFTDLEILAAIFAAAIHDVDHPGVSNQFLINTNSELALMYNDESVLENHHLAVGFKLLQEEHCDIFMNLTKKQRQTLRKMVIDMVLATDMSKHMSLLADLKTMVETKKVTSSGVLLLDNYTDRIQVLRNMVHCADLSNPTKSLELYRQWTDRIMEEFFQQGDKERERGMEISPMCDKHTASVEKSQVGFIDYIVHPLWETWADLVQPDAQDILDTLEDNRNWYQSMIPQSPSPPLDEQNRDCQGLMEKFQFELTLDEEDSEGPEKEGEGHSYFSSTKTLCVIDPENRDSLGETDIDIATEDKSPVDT
DNA dC->dU-editing enzyme APOBEC-3G (Homo sapiens), sequence (Q9HC16 whole entry, looked up): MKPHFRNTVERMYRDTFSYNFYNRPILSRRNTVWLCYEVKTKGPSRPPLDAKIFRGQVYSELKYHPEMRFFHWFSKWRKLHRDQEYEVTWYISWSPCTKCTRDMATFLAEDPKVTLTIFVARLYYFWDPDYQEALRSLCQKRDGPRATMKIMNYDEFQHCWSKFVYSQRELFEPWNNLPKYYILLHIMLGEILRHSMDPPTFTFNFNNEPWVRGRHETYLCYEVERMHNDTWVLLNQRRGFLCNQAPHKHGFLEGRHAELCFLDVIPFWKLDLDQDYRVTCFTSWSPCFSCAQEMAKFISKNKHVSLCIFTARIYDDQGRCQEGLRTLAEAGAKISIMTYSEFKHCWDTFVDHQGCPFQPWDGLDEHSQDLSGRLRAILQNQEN
Cytochrome P450 2C19 (Homo sapiens), sequence (P33261 whole entry, looked up): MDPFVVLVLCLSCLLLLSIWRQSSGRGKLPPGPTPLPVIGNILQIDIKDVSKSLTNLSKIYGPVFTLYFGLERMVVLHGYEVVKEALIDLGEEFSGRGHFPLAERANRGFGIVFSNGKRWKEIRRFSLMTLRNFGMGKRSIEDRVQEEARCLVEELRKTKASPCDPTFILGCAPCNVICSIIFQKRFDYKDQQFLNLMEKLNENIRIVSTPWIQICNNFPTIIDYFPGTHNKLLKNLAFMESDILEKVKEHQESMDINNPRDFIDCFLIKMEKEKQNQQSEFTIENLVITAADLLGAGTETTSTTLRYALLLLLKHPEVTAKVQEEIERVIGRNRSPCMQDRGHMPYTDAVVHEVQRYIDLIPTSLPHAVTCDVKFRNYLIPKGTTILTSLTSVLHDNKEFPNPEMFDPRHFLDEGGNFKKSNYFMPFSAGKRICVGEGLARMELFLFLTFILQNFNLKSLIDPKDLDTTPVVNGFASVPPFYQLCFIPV
Ubiquitin carboxyl-terminal hydrolase 1 (Homo sapiens), sequence (O94782 whole entry, looked up): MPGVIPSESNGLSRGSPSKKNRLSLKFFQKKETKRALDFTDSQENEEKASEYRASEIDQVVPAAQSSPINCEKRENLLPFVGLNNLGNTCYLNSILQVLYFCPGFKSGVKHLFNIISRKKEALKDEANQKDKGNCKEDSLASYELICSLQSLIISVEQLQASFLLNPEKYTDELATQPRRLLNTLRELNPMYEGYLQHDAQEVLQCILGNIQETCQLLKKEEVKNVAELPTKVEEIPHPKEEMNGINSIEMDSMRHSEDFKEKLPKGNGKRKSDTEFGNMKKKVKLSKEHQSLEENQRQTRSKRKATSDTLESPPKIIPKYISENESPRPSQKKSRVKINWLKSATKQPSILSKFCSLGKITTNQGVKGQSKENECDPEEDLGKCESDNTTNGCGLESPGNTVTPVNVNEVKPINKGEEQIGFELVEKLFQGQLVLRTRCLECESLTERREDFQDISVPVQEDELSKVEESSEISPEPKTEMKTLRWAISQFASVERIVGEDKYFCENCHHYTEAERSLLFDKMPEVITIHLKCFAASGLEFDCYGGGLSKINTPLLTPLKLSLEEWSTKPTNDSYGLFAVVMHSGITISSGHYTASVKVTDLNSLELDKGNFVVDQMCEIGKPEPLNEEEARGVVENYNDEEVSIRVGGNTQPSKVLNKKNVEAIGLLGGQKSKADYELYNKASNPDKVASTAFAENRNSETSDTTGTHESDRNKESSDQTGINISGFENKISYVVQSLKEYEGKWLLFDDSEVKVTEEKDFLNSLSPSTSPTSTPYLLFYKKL
Guanine nucleotide-binding protein G(i) subunit alpha-1 (Homo sapiens), sequence (P63096 whole entry, looked up): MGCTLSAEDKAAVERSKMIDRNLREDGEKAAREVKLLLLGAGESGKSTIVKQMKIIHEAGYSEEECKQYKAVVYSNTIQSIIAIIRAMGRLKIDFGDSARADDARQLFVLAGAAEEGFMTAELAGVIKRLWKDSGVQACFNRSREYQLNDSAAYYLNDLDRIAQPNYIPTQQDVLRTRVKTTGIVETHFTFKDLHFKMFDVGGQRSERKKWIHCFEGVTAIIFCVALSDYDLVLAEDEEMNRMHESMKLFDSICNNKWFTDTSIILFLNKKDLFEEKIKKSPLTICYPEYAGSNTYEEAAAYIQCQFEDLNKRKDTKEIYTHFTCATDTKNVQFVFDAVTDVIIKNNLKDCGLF
Pyruvate kinase (Leishmania mexicana), sequence (Q27686 2-499 E452W): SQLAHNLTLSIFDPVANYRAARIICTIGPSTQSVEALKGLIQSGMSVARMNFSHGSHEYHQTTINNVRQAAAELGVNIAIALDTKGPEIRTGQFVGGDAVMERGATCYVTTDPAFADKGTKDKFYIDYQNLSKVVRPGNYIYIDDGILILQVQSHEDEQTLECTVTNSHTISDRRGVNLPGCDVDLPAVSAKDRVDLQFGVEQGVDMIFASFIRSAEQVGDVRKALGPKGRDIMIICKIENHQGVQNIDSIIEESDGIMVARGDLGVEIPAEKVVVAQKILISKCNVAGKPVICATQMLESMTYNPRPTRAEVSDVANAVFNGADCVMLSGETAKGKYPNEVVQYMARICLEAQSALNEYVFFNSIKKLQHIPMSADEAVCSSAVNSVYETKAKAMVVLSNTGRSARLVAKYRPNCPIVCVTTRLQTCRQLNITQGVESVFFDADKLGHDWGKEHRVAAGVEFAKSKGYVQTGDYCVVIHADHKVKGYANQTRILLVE

For the molecule `CCCCCCCCCCCCCCCC(=O)O[C@H](CC(=O)O)C[N+](C)(C)C`, the Potency in test [1] and in [2] was over 46 µM each time. Moreover, the Potency entry in test [3], in [4], in [6], in test [7], in test [8] and in test [9] was “inactive” in each case. Further, in [5], the outcome was inactive.
`C=CC1=C(C)C2=NC1=CC1=NC(=CC3=NC(=CC4=NC(=C2)C(C)=C4CCC(=O)O)C(CCC(=O)O)=C3C)C(C=C)=C1C.[Zn]`: the Potency in test [3] was 0.794 µM [activator] (active); in [11], 44.7 µM (active). Moreover, the Potency entry in test [4], in test [10], in test [7], in test [8] and in test [9] was “inactive” throughout.
Take `Cc1c(-c2ccc(Cl)cc2)noc1C1CCN(CCc2ccccc2)CC1`: the Potency in test [1] and in [2] was over 46 µM in each case. In addition, the Potency entry in test [4], in test [7], in [8] and in test [9] was “inactive” throughout.
On to `CC(=O)[C@H](CC(C)C)NC(=O)[C@@H](CC(C)C)NC(=O)[C@H](CC(C)C)NC(=O)OCc1ccccc1`, for which the Potency in test [1] was over 46 µM; in [2] it was over 46 µM; in test [7], 0.335 µM (active). The Potency entry in test [4], in test [8] and in test [9] was “inactive” in each case.
Consider `Cn1ccc2cc(NC(=O)Nc3cccnc3)ccc21`, for which the Potency in [1] and in test [2] was over 46 µM in each case. The Potency result in test [4], in [7], in test [8] and in [9] was “inactive” throughout.
`c1ccc(CN2CCC3(CCc4ccccc43)CC2)cc1`: the Potency in test [1] and in [2] was over 46 µM in each case. The Potency result in [7], in [8] and in test [9] was “inactive” throughout.
On to `CN1CCc2cc3c(cc2[C@@H]1[C@@H]1C(=O)Oc2c1ccc1c2OCO1)OCO3`, for which the Potency is over 46 µM in test [1], over 46 µM in [2], 1.26 µM (active) in test [12] and 0.02 µM (active) in test [10]. Besides, the Potency result in [3], in [4], in [13], in [7], in test [8] and in test [9] was “inactive” each time.
As to `C#CCCCCCCCCCCCCCCCC(=O)O`, the Potency in test [1] was over 46 µM. Moreover, the Potency result in test [4], in test [7], in test [8] and in test [9] was “inactive” in each case.
Turning to `CC(=O)[C@H]1CC[C@H]2C3CC=C4C[C@@H](O)CC[C@]4(C)C3CC[C@]12C` (some centres undefined), the Potency result in test [8] and in test [9] was “inactive” in each case.
As for `COc1cc([C@@H]2c3cc4c(cc3[C@@H](O[C@@H]3O[C@H]5CO[C@@H](C)O[C@@H]5[C@@H](O)[C@H]3O)[C@@H]3COC(=O)[C@@H]23)OCO4)cc(OC)c1O`, the Potency entry in test [3], in [4], in test [7], in test [8] and in test [9] was “inactive” in each case.
Take `O=[N+]([O-])c1ccc2cn[nH]c2c1`: the Potency in [2] was over 46 µM. Also, the Potency entry in [13], in test [11], in test [7], in test [8] and in test [9] was “inactive” each time.
For `COc1ccc(C(OCCN2CCC[C@@H](C(=O)O)C2)(c2ccc(OC)cc2)c2ccc(OC)cc2)cc1`, the Potency in test [1] and in test [2] was over 46 µM each time. Moreover, the Potency result in test [4], in test [13], in test [7], in test [8] and in [9] was “inactive” each time.

The record behind these values is PubChem BioAssay (NCATS).
